Source: PubChem BioAssay (several laboratories)
MEKK3 PB1 HTS – raises or lowers MEK5 binding to the human MEKK3 PB1 domain | Q99759 | bead-based flow cytometry, Alexa488-MEK5 binding to MEKK3; actives lie on both sides; 0 = blocked by unlabeled MEK5, 100 = vehicle | binding response (% of control), % at 10 µM | 1.4% of 290,000 active;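 active = binding response more than 3 SD above or below the average of its plate-row segment, actives on both sides; inconclusive = wells at one plate position flagged as instrument error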;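 note: Alexa488 bead fluorescence after subtracting the streptavidin-only scavenger bead signal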
MEKK2wt PB1 HTS – raises or lowers MEK5 binding to wildtype human MEKK2 PB1 domain | Q9Y2U5 | bead flow cytometry, Alexa488-MEK5 binding to MEKK2 WT; actives lie on both sides | binding response (% of control), % at 10 µM | 1.1% of 290,000 active; in the data active = binding response below about 67% or above about 130%; inconclusive = no clear call, values can overlap the other calls; inactive = in between
MEKK2 mut-MEK5 – signal of MEK5 binding to mutant human MEKK2 PB1 domain | bead flow cytometry, Alexa488-MEK5 binding to MEKK2 mutant | percent response, % at 10 µM | 0.35% of 290,000 active | AID 1530; in the data active = percent response above about 24%, passing the limit was not always enough
UBC13 inh – inhibitors of human UBC13 polyubiquitin chain formation. TR-FRET. P61088. 0.47% of 330,000 active. inhibition, % at 20 µM; in the data active = inhibition above about 45%, passing the limit was not always enough; inconclusive = no clear call, values can overlap the other calls
Target sequence (P61088 whole entry, looked up): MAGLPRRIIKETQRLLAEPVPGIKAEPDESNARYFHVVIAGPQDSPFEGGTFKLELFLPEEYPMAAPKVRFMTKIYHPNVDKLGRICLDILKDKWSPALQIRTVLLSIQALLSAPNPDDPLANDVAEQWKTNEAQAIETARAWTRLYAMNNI
Casp3 UBC13 ctr – caspase-3 inhibition (UBC13 counter-screen) | shares compounds with UBC13 inh | Recombinant caspase-3, Caspase-Glo 3/7 luminescence, 60 min | inhibition, % at 20 µM | 4% of 1,400 active | AID 488856;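 active = mean inhibition across replicates above about 26%, limit read from the data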;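 note: plate controls were DMSO with caspase-3 for no effect and DMSO wells lacking enzyme for full effect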
Target sequence (P42574 whole entry, looked up): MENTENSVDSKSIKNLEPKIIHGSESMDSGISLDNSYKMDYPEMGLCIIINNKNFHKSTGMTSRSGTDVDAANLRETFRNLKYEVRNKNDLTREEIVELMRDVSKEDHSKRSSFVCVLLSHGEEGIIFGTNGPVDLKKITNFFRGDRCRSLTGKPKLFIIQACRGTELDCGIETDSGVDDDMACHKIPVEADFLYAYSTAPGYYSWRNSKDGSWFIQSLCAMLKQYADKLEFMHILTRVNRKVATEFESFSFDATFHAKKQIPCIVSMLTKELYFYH
UBC13 confirm – human UBC13 polyubiquitin inhibition, confirmed. shares compounds with UBC13 inh. UBC13 polyubiquitination, TR-FRET, biochemical. inhibition, % at 10 µM. 68% of 1,400 active; in the data active = inhibition above about 45%; inconclusive = no clear call, values can overlap the other calls
Numbers without * were called inactive; ? = inconclusive; nt = no result given. Sampled rows, rich in hits. Any-hit rate of the full collection: about 2.3%.

SMILES	MEKK3 PB1 HTS	MEKK2wt PB1 HTS	MEKK2 mut-MEK5	UBC13 inh	Casp3 UBC13 ctr	UBC13 confirm
CNC(=O)COC(=O)/C=C/c1cn(-c2ccccc2)nc1-c1ccc(C)o1	96	96	-11	55*	0	44
Cc1ccc(C2N(C)C(=O)c3ccccc3N2C)cc1 (centres undefined)	105	108	8	11	nt	nt
C=CCn1c(SCC(=O)N(CC)C2CCS(=O)(=O)C2)nnc1-c1ccccc1 (centres undefined)	nt	nt	nt	54*	2	53*
C#CCOCCOCCOCCNc1nc(N2CCN(C(=O)[C@H](CCCN=C(N)N)n3cc(C(N)[C@@H](C)CC)nn3)CC2)nc(N2CCN(C(=O)[C@H](CCCCN)n3cc([C@@H](N)[C@H](C)CC)nn3)CC2)n1 (some centres undefined)	nt	nt	nt	95*	1	88*
O=C(NNC(=O)c1nn(-c2ccc(F)cc2)ccc1=O)c1ccccc1Cl	107	106	1	81*	-4	91*
CCc1ccc(NC(=O)CSC2=C(C#N)C(c3ccc4c(c3)OCO4)CC(=O)N2)cc1 (centres undefined)	106	110	5	3	nt	nt
CCOC(=O)CCCCCC(=O)Nc1ccc2c(c1)CC(=O)N([C@@H](C)CO)C[C@H](C)[C@@H](CN(C)C(=O)Nc1ccc3c(c1)OCO3)O2	nt	nt	nt	-6	nt	nt
CCOc1ccc2cc(C3CC(c4ccco4)=NN3S(C)(=O)=O)c(Cl)nc2c1 (centres undefined)	100	91	1	-8	nt	nt
Cc1ccc(C(=O)NCCCNCCCN(C)C)cn1	103	104	1	52*	-4	35
COc1cccc(CC2(CO)CCCN(Cc3ccc(C)s3)C2)c1 (centres undefined)	104	109	1	5	nt	nt
CC(C)C[C@@H]1CN=C(N)N1C[C@@H]1CCCN1C[C@H](C)N1C[C@@H](Cc2ccccc2)N(CCc2ccc(Cl)c(Cl)c2)C1=N	nt	nt	nt	76*	3	71*
CN1CCN(C2Cc3cc(F)ccc3Sc3ccc(Cl)cc32)CC1 (centres undefined)	nt	nt	nt	13	nt	nt
COc1ccc(Nc2ccccc2N)cc1	97	97	3	-44	nt	nt
O=C(c1ccccc1Cl)N1CCSCC1	90	85	-8	9	nt	nt
CCOc1ccccc1N(C(=O)c1snc(C(N)=O)c1N)C(C(=O)NC1CCCC1)c1ccco1 (centres undefined)	nt	nt	nt	6	nt	nt
O=C(COC(=O)c1oc2ccccc2c1CSc1ccc(Cl)cc1)NC1CCCC1	112	113	3	3	nt	nt
CC(C)CC(C(=O)NC(C)(C)C)N(Cc1ccccc1Cl)C(=O)c1snc(C(N)=O)c1N (centres undefined)	105	100	6	71*	4	93*
NC1=NC[C@H](Cc2ccc(O)cc2)N1CC1CCCCC1	98	108	6	14	nt	nt
O=C(CCN1C(=O)c2cccc3cccc(c23)C1=O)NC1CCS(=O)(=O)C1 (centres undefined)	93	95	0	2	nt	nt
Cn1c(=O)cc(SCC(=O)N2CCN(Cc3ccc4c(c3)OCO4)CC2)c2ccccc21	97	102	1	38	nt	nt
COCCn1c(-c2ccc(F)cc2)nc2cccnc21	104	107	8	6	nt	nt
COc1ccc(S(=O)(=O)N2CCN(c3ccc4nnc(-c5ccc(F)cc5)n4n3)CC2)cc1	94	96	-6	46*	3	30
S=c1nc[nH]c2c1[nH]c1ccccc12	120	117	4	82*	4	103*
O=C(CCNC(=O)Cn1ccc2ccccc2c1=O)NCCN1CCN(c2cccc(Cl)c2)CC1	100	107	2	101*	2	104*
O=C(CSc1nc2ccsc2c(=O)n1Cc1ccc(C(=O)O)cc1)NCc1ccco1	97	97	-3	61*	1	60*
SMILES	MEKK3 PB1 HTS	MEKK2wt PB1 HTS	MEKK2 mut-MEK5	UBC13 inh	Casp3 UBC13 ctr	UBC13 confirm
C#CCOCCOCCOCCNc1nc(N2CCN(C(=O)C([C@@H](C)O)n3cc([C@@H](N)CCCCN)nn3)CC2)nc(N2CCN(C(=O)[C@H](CCCCN)n3cc([C@@H](N)CC(N)=O)nn3)CC2)n1 (some centres undefined)	nt	nt	nt	103*	1	106*
Cc1cccc(CSCCNC(=S)Nc2ccccc2)c1	108	108	4	48*	6	10
CCCc1nc2ccccc2c(=O)n1NC(=O)c1c(O)c2ccccc2n(C)c1=O	95	90	-8	47*	1	12
Cc1ccc2[nH]c(O)c(N=NC(N)=S)c2c1	96	96	5	79*	-2	96*
CCC(C)N(CCNC(=O)c1ccc2c(c1)NC(=O)c1ccccc1S2)C1CCCCC1 (centres undefined)	97	128	13	52*	-2	70*
Cc1cccc(N2CCN(C(=O)c3ccncc3)CC2C)c1 (centres undefined)	98	97	-7	-9	nt	nt
COc1ccc(CNn2c(C)nc3ccccc3c2=O)cc1	88	95	-8	47*	-2	49*
Cc1ccc(N(C(=O)c2snc(C(N)=O)c2N)C(C(=O)NC2CCCC2)c2ccc(C)o2)cc1 (centres undefined)	101	93	-3	64*	-1	71*
CC(C)=CCc1c(O)cc2c(=O)c3ccc(O)cc3oc2c1O	103	102	1	3	nt	nt
NCCCn1c(C(=O)c2cc(Cl)c(N)c(Cl)c2)c2ccc([N+](=O)[O-])cc2[n+]1[O-]	nt	nt	nt	15	nt	nt
O=C(N/N=C/c1cc(Cl)cc(Cl)c1O)c1ccncc1	102	102	-3	-27	nt	nt
O=C(CCCn1c(=O)[nH]c2ccccc2c1=O)NCCSCc1ccccc1	101	94	-4	10	nt	nt
CCN(CC(=O)Nc1ccc(NC(C)=O)cc1)C(=O)/C=C/c1cn(-c2ccccc2)nc1-c1cccs1	nt	nt	nt	9	nt	nt
CC1CC(C)CN(CCCNC(=O)C2CCN(c3ncnc4c3sc3cccc(F)c34)CC2)C1 (centres undefined)	96	120	-11	48*	-2	54*
COc1ccccc1-c1oc2ccccc2c1C#CC1(N)CCCCC1	nt	nt	nt	70*	-3	70*
Cc1ccc(NC(=O)CS(=O)CC(=O)NCCCc2ccccc2)cc1Cl (centres undefined)	93	98	-2	65*	3	73*
CCn1c(=O)c2cc(C(=O)NCCN(C)C)sc2c2ccccc21	105	113	6	46*	-1	35
CC(C)C1CC(CCNCc2ccc(N(C)C)cc2)(c2ccccc2)CCO1 (centres undefined)	92	116	23	32	nt	nt
CCOc1ccc(CCNC(=O)c2cccc(S(=O)(=O)N3CCN(C(C)=O)CC3)c2)cc1OCC	nt	nt	nt	-4	nt	nt
C#CCSc1nnc(-c2ccc([N+](=O)[O-])cc2)o1	105	98	-3	-34	nt	nt
O=C(COc1ccc(F)cc1)N(Cc1ccco1)C1CCS(=O)(=O)C1 (centres undefined)	102	104	0	-3	nt	nt
